Measured values: the supplement of paper PMC6555819

Experiments:
Experiment in all cases: PBM binding z-score (relative to random genomic background probes); higher = stronger binding; sequences stand for … in GC…GCGATTGACAGCGTAGAATGAAGG
[1] = test system: FXR:RXRa (NR concentration 270 nM, RXRa partner concentration 90 nM)
Outline: (§1)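 Custom Agilent 4×180K protein-binding microarrays carried double-stranded probes. Their 34-nt variable regions held direct-repeat seeds, single-nucleotide variants, half-site ablations and random human genomic background sequences. Arrays were incubated 1 h with ligand-free nuclear receptor dimers in PBS pH 7.4, 2% milk, 0.02% Triton X-100, 1 mM DTT, 0.2 mg/mL BSA and 0.4 mg/ml salmon testes DNA. Antibodies against each partner (one per run) detected binding, and scanned fluorescence was regression-normalized. Binding z-scores use random background probes as reference.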

[2] = test system: LXRa:RXRa (NR concentration 270 nM, RXRa partner concentration 90 nM)
Outline: as §1

[3] = test system: LXRa homodimer (NR concentration 270 nM)
Outline: as §1

[4] = test system: LXRb:RXRa (NR concentration 270 nM, RXRa partner concentration 90 nM)
Outline: as §1

[5] = test system: LXRb homodimer (NR concentration 270 nM)
Outline: as §1

[6] = test system: PPARa:RXRa (NR concentration 270 nM, RXRa partner concentration 90 nM)
Outline: as §1

[7] = test system: PPARg:RXRa (NR concentration 180 nM, RXRa partner concentration 90 nM)
Outline: as §1

[8] = test system: PPARg:RXRa 270nM:90nM, anti-RXR (NR concentration 270 nM, RXRa partner concentration 90 nM)
Outline: as §1

[9] = test system: PPARg:RXRa 30nM:10nM, anti-RXR (NR concentration 30 nM, RXRa partner concentration 10 nM)
Outline: as §1

[10] = test system: PPARg:RXRa 90nM:30nM, anti-RXR (NR concentration 90 nM, RXRa partner concentration 30 nM)
Outline: as §1

Sequence | PBM binding z-score [1] | PBM binding z-score [2] | PBM binding z-score [3] | PBM binding z-score [4] | PBM binding z-score [5] | PBM binding z-score [6] | PBM binding z-score [7] | PBM binding z-score [8] | PBM binding z-score [9] | PBM binding z-score [10]
CAAACTAGGTCACAGATGTCAAAGTCCGTGCGTA | 3.99 | 3.51 | 0.769 | 2.81 | 0.443 | 5.44 | 8.76 | 7.33 | 5.52 | 7.25
GCTCGGTGGACAAGGTCAGAGCTTTGTCCGTAGA | 1.11 | 1.03 | -0.446 | 0.887 | -1.16 | 2.09 | 0.0962 | 1.14 | -0.712 | 0.499
GCGACTGGGGCAAAGCAGGTTTCCATAAGGTTGG | -0.319 | -0.518 | -0.852 | -0.284 | -0.53 | 0.542 | 0.609 | 0.674 | -0.401 | 0.205
ACTATTAGTTGACTTTGGGCAACCGATACGACGC | 0.0915 | 0.0714 | 0.0306 | 0.155 | 0.67 | -0.00502 | 0.965 | 0.394 | 0.326 | 0.537
GCATATAGGTAATACAACGTGAAAGTCCGATTGT | -0.622 | -0.502 | -0.205 | -0.638 | -0.368 | 0.333 | 1.02 | 0.49 | 0.28 | 0.431
CAAACTAGGTCACGAAAGGTCAAAGTAGAATGAC | 7.59 | 8.11 | 8.28 | 7.19 | 2.72 | 6.77 | 10.6 | 8.55 | 6.87 | 8.89
GCTTGTAGATCAAGGTTATGAAAGACTAAGCTAA | 0.138 | 0.572 | -0.505 | 0.452 | -0.591 | 1.3 | 0.656 | 0.989 | 0.21 | 0.553
CTCGAAAGGTCGGTTCAGGTGAGTATACGGATAA | 2.48 | 1.92 | 0.307 | 1.74 | 0.00585 | 2.86 | 0.546 | 1.36 | 0.0497 | 0.769
ATTTCTAGGTAACCAAGTTCAGTGAATGCCGAAC | 0.465 | 0.956 | 1.1 | 0.544 | 0.68 | 2.16 | 1.8 | 1.8 | 0.773 | 1.38
ATGTGTAGGTTATCGGGTCATTCAGTTTGCGCAT | 3.54 | 3.13 | 1.9 | 3.3 | 1.26 | 4.08 | 4.09 | 4.29 | 1.54 | 3.43
ATCGAAAGGTCTACGAGGTGAGTATACACCGTTT | 0.287 | 0.343 | -0.515 | 0.353 | -0.0521 | 1.03 | 0.797 | 0.573 | 0.114 | 0.523
TCATATAGGGAAATGCTAGGTGAAAGTCCGATCT | 1.31 | 0.732 | 0.053 | 0.609 | -0.0156 | 0.83 | 0.563 | 2.3 | 3.82 | 2.91
CGAACTAGATCAGAACAGGACAGTGAAGGATGAT | -0.267 | -0.369 | -0.16 | -0.794 | -0.0768 | -0.51 | 0.886 | -0.506 | 0.112 | -0.125
TCATATAGGTCAAGGTGAAAGTCGAACGATATGA | 6.5 | 4.65 | 0.783 | 3.73 | 0.775 | 6.15 | 8.55 | 7.65 | 6.25 | 7.63
CCTTACGGGTCACGAGGATATAGCACGACGAGCG | 6.44 | 4.11 | 0.0313 | 3.62 | -0.175 | 5.81 | 6.65 | 6.23 | 2.94 | 4.99
TCTGCTAGGTCAGTTGGTCAGCTGACGAGCTGCC | 0.985 | 0.585 | -0.512 | 0.147 | 0.278 | 1.34 | 0.32 | 1.68 | 1.08 | 0.992
GCTAGCAGGCCATTTGGGTCATTCAATGACGGGC | 0.317 | 0.0338 | -0.598 | 0.324 | -1.08 | 1.47 | 0.533 | 0.233 | -0.872 | -0.17
CCTTACGGGTCACTCCAGGTTATAGCATCGGAGT | 4.9 | 7.65 | 1.97 | 5.36 | 0.226 | 4.64 | 3.53 | 3.74 | 1.18 | 2.57
GCATATAGGTAATACAAGTTGAAAGTCCGATTGT | 0.281 | 0.793 | -0.112 | 0.0778 | -0.33 | 1 | 1.05 | 0.484 | -0.0817 | 0.166
